Molecules are shown by their SMILES. In all, about 39,000 compounds went through this assay and about 3,300 (8.5%) were called active. The sample as a whole holds a higher share of actives than the screen did.

The experiment deals with HepG2. As to the kind of experiment: cytotoxicity call (relative viability < 0.9). Conditions: 10 µM.
On to `O=C(C[C@@H]1CC[C@@H]2[C@H](COC[C@H](O)CN2Cc2cccc(C(F)(F)F)c2)O1)NCCc1ccncc1`, for which the cytotoxicity call is “inactive”.
With `C[C@@H]1CN([C@H](C)CO)C(=O)Cc2cc(NC(=O)Nc3ccc(F)cc3)ccc2O[C@@H]1CN(C)S(=O)(=O)c1cn(C)cn1`, the cytotoxicity call was “inactive”.
Take `COCC#Cc1ccc2c(c1)O[C@H](CN(C)C(=O)c1ccccc1)[C@H](C)CN([C@@H](C)CO)S2(=O)=O`: the cytotoxicity call is “inactive”.
As to `C[C@@H]1CN([C@H](C)CO)C(=O)c2c(c3ccccc3n2C)-c2ccccc2CO[C@H]1CN(C)Cc1ccc(C(F)(F)F)cc1`, the cytotoxicity call is “active”.
To `C[C@@H]1CN([C@H](C)CO)C(=O)c2cccc(NC(=O)C3CC3)c2O[C@H]1CN(C)S(=O)(=O)c1ccccc1` belongs “inactive”; to `COc1ccc(C#Cc2ccc([C@H]3[C@@H](CO)N4CCCCN(S(=O)(=O)c5cn(C)cn5)C[C@H]34)cc2)cc1`, “inactive”.
For the molecule `CCOC(=O)c1cn[nH]c1`, the cytotoxicity call was “inactive”.
With `C[C@@H]1CN([C@H](C)CO)C(=O)c2cc(NC(=O)Nc3ccc(C(F)(F)F)cc3)ccc2O[C@@H]1CN(C)Cc1ccncc1`, the cytotoxicity call is “inactive”.
On to `CN(C)CC(=O)N[C@H]1C=C[C@@H](CC(=O)O)O[C@@H]1CO`, for which the cytotoxicity call was “inactive”.
The same measure for `COc1ccccc1-c1cnc2c(c1)C(=O)N([C@H](C)CO)C[C@@H](C)[C@@H](CN(C)C(=O)c1ccncc1)O2`: “inactive”; for `C[C@H]1CCCCO[C@H](CN(C)Cc2ccccc2)[C@@H](C)CN([C@@H](C)CO)C(=O)c2cc(NS(=O)(=O)c3ccc(Cl)cc3)ccc2O1`: “inactive”; for `C[C@H](CO)N1C[C@H](C)[C@@H](CN(C)Cc2ccc(Cl)c(Cl)c2)Oc2ccc(NC(=O)NC3CCCCC3)cc2CC1=O`: “inactive”.
To `C[C@@H]1CN([C@H](C)CO)S(=O)(=O)c2ccc(Br)cc2O[C@H]1CN(C)C(=O)Nc1ccccc1` belongs “inactive”; to `CC(C)NC(=O)N(C)C[C@H]1Oc2ccc(NC(=O)CCN3CCOCC3)cc2C(=O)N([C@H](C)CO)C[C@@H]1C`, “inactive”.
In the case of `COc1ccc2c3c(n(c2c1)C)[C@H](CO)N(C[C@]13CCN(CC1)C(=O)Nc1cccc(c1)F)C(=O)CN1CCOCC1`, the cytotoxicity call was “inactive”.
The same measure for `C[C@H](CO)N1C[C@H](C)[C@@H](CN(C)C(=O)Nc2ccccc2)Oc2ccc(NC(=O)CCN3CCOCC3)cc2CC1=O`: “inactive”.
To `CCC(C)C(=O)OC1CCC=C2C=CC(C)C(CCC3CC(O)CC(=O)O3)C21` (stereo not given) belongs “active”.
To `C[C@H](CO)N1C[C@H](C)[C@@H](CN(C)Cc2ccc(Cl)c(Cl)c2)OCCCC[C@H](C)Oc2ccc(NS(=O)(=O)c3cccs3)cc2C1=O` belongs “inactive”; to `CCC(=O)N[C@@H]1C=C[C@H](CC(=O)OC)O[C@@H]1CO`, “inactive”.
`CN(C)C=C(C=[N+](C)C)c1[nH]ncc1N`: the cytotoxicity call was “inactive”.
The same measure for `CC(C)NC(=O)N(C)C[C@H]1OCCCC[C@H](C)Oc2ccc(NC(=O)Nc3ccc(C(F)(F)F)cc3)cc2C(=O)N([C@H](C)CO)C[C@@H]1C`: “inactive”; for `C=CCOC(=O)[C@H]1[C@@H]2C(=O)O[C@@H](c3ccccc3)[C@@H](c3ccccc3)N2[C@@H](c2ccc(OCCOC(=O)[C@H]3C[C@H]4C(=O)N[C@@H](CC(C)C)C(=O)N4[C@H]3c3ccc(O)cc3)cc2)[C@]12C(=O)Nc1ccccc12`: “inactive”.
The same measure for `C[C@H](CO)N1C[C@H](C)[C@@H](CN(C)Cc2ccc(Oc3ccccc3)cc2)Oc2ccc(NC(=O)Nc3ccc4c(c3)OCO4)cc2C1=O`: “inactive”; for `C[C@H](CO)N1C[C@H](C)[C@@H](CN(C)Cc2ccc(F)cc2)Oc2cc(C#CCN(C)C)ccc2S1(=O)=O`: “inactive”; for `C[C@@H]1CN([C@@H](C)CO)C(=O)c2cccc(NC(=O)c3cnccn3)c2O[C@H]1CN(C)S(=O)(=O)c1cccs1`: “inactive”.
The same measure for `Cc1ccc(S(=O)(=O)Nc2ccc3c(c2)C(=O)N([C@@H](C)CO)C[C@@H](C)[C@H](CN(C)Cc2ccc(C(F)(F)F)cc2)O3)cc1`: “inactive”; for `C[C@@H]1CCCCO[C@@H](CN(C)C(=O)CCCN(C)C)[C@@H](C)CN([C@@H](C)CO)C(=O)c2cc(NC(=O)Nc3ccc(C(F)(F)F)cc3)ccc2O1`: “inactive”.
As for `COc1ccccc1-c1ccc2c(c1)O[C@H](CN(C)CC1CCOCC1)[C@@H](C)CN([C@H](C)CO)S2(=O)=O`, the cytotoxicity call is “inactive”.
The same measure for `CC(C)CC#Cc1ccc2c(c1)O[C@H](CN(C)Cc1cncnc1)[C@H](C)CN([C@@H](C)CO)S2(=O)=O`: “inactive”; for `C[C@@H]1CCCCO[C@H](CN(C)Cc2ccncc2)[C@@H](C)CN([C@H](C)CO)C(=O)c2cc(NC(=O)C3CCCCC3)ccc2O1`: “inactive”; for `COc1ccc(CN(C)C[C@@H]2Oc3ccc(NS(=O)(=O)c4cn(C)cn4)cc3C(=O)N([C@H](C)CO)C[C@@H]2C)cc1`: “inactive”.
The same measure for `C[C@@H]1CN([C@H](C)CO)C(=O)c2cc(NS(C)(=O)=O)ccc2O[C@H]1CN(C)C(=O)Nc1ccc(C(F)(F)F)cc1`: “inactive”.
To `C[C@H]1CN([C@@H](C)CO)C(=O)c2cc(NC(=O)Cc3ccccc3)ccc2O[C@@H]1CN(C)Cc1ccc(-c2ccccc2)cc1` belongs “active”; to `O=C(NCCCO)C(=O)NC[C@H]1COc2ccccc2O1`, “inactive”.
In the case of `C[C@H]1CN([C@@H](C)CO)C(=O)c2cccc(NC(=O)Nc3ccc(C(F)(F)F)cc3)c2O[C@@H]1CN(C)C(=O)Nc1ccc(C(F)(F)F)cc1`, the cytotoxicity call is “active”.
The same measure for `C[C@@H]1CN([C@@H](C)CO)C(=O)c2cc(NS(=O)(=O)c3ccc(Cl)cc3)ccc2O[C@@H]1CN(C)Cc1ccc(Cl)c(Cl)c1`: “active”; for `C[C@H](CO)N1C[C@H](C)[C@@H](CN(C)Cc2ccc(Cl)c(Cl)c2)Oc2ccc(NC(=O)CCCCCC(=O)Nc3ccccc3N)cc2CC1=O`: “inactive”.
Turning to `C[C@H](CO)N1C[C@H](C)[C@H](CN(C)CC2CCCCC2)OCCCC[C@H](C)Oc2ccc(NS(=O)(=O)c3ccccc3)cc2C1=O`, the cytotoxicity call was “inactive”.
As for `COc1ccc(S(=O)(=O)N(C)C[C@@H]2Oc3ccc(N(C)C)cc3C(=O)N([C@H](C)CO)C[C@H]2C)cc1`, the cytotoxicity call is “inactive”.
To `Clc1ccc(CSC(Cn2ccnc2)c2ccc(Cl)cc2Cl)cc1.O=[N+]([O-])O` (stereo not given) belongs “active”; to `O=C(c1cccs1)N1c2ccccc2Sc2ccccc21`, “inactive”.
In the case of `O=C(C[C@@H]1C[C@@H]2c3cc(NC(=O)NC4CCCC4)ccc3O[C@@H]2[C@H](CO)O1)NCc1ccc(-c2ccccc2)cc1`, the cytotoxicity call was “inactive”.
To `C[C@@H]1CCCCO[C@@H](CN(C)C(=O)NC2CCCCC2)[C@@H](C)CN([C@H](C)CO)C(=O)c2cc(NC(=O)Nc3ccc(C(F)(F)F)cc3)ccc2O1` belongs “active”; to `COc1ccc(NC(=O)Nc2ccc3c(c2)C(=O)N([C@H](C)CO)C[C@@H](C)[C@H](CN(C)C(=O)Cc2ccccc2)OCCCC[C@H](C)O3)cc1`, “inactive”.
The same measure for `COC(=O)[C@H](Cc1ccccc1)N1CC2=CC(=O)[C@H](C3CC3)[C@H]2[C@@H]1[C@@H](O)CCn1cc(-c2cccc(/C=C/C(=O)NO)c2)nn1`: “inactive”; for `C[C@H](CO)N1C[C@H](C)[C@H](CN(C)C(=O)Nc2cccc3ccccc23)Oc2ccc(NC(=O)Nc3cccc4ccccc34)cc2C1=O`: “active”.
Consider `Cc1noc(C)c1S(=O)(=O)N(C)C[C@H]1Oc2c(NS(=O)(=O)c3cn(C)cn3)cccc2C(=O)N([C@@H](C)CO)C[C@H]1C`, for which the cytotoxicity call was “inactive”.
Consider `O=C(C[C@@H]1CC[C@H]2[C@@H](COC[C@@H](O)CN2Cc2cc(F)ccc2F)O1)N[C@@H]1CCN(Cc2ccccc2)C1`, for which the cytotoxicity call was “inactive”.
The same measure for `C[C@@H]1CN([C@@H](C)CO)C(=O)c2cc(NC(=O)CCN3CCOCC3)ccc2O[C@H]1CN(C)C(=O)Nc1ccc(F)cc1`: “inactive”; for `COc1ccc(CCN(C)CCCOc2ccc(S(=O)(=O)c3c(C(C)C)c4ccccc4n3C)cc2)cc1OC`: “active”; for `C[C@@H]1CN([C@@H](C)CO)C(=O)c2cc(NS(=O)(=O)c3ccc(Cl)cc3)ccc2O[C@@H](C)CCCCO[C@H]1CN(C)Cc1ccc2c(c1)OCO2`: “active”.
To `CO[C@H]1CN(C)C(=O)c2cc(NS(C)(=O)=O)ccc2OC[C@H](C)N(C(=O)C2CCCCC2)C[C@@H]1C` belongs “inactive”; to `O=C(Nc1cccc2ccccc12)c1ccc(C(F)(F)F)cc1`, “inactive”; to `Cc1ccc(S(=O)(=O)N(C)C[C@H]2OCCCC[C@@H](C)Oc3ccc(NC(=O)Nc4ccc(F)cc4)cc3C(=O)N([C@@H](C)CO)C[C@@H]2C)cc1`, “inactive”.
To `CC(C)NC(=O)Nc1ccc2c(c1)C(=O)N([C@H](C)CO)C[C@H](C)[C@H](CN(C)C(=O)Nc1cccc3ccccc13)OCCCC[C@H](C)O2` belongs “active”; to `Cc1ccc(S(=O)(=O)N(C)C[C@H]2Oc3c(NC(=O)Nc4cccc5ccccc45)cccc3C(=O)N([C@@H](C)CO)C[C@H]2C)cc1`, “inactive”.
As to `CO[C@H]1CN(C)C(=O)c2ccc(NC(=O)C3CCOCC3)cc2OC[C@@H](C)N(Cc2cccnc2)C[C@H]1C`, the cytotoxicity call is “inactive”.
To `C[C@H](CO)N1C[C@H](C)[C@H](CN(C)C)Oc2ccc(NS(=O)(=O)c3cn(C)cn3)cc2CC1=O` belongs “inactive”.
The same measure for `C[C@H](CO)N1C[C@H](C)[C@H](CN(C)Cc2ccc(C(=O)Nc3ccccc3N)cc2)OCCCC[C@H](C)Oc2ccc(N(C)C)cc2C1=O`: “inactive”.
The same measure for `COc1ccccc1-c1cccc(-c2nc(C(=O)Nc3nccs3)cc3c2[C@@H](CCO)N(C(=O)CC2CC2)C3)c1`: “active”; for `CNC(=O)CN(C#N)c1nc(N(C)C)nc(N(C)C)n1`: “inactive”; for `CC(C)(C)[S@@+]([O-])N1Cc2cc(C(=O)NCc3ccc4c(c3)OCO4)nc(-c3ccc(-c4ccccc4)cc3)c2[C@H]1CCO`: “inactive”.
For the molecule `C[C@@H]1CN([C@@H](C)CO)C(=O)Cc2cc(NC(=O)NC3CCCCC3)ccc2O[C@H]1CN(C)S(=O)(=O)c1cn(C)cn1`, the cytotoxicity call is “inactive”.
The same measure for `C=CCOC(=O)N(C)C[C@@H]1OCCCC[C@H](C)Oc2ccc(NC(=O)Nc3ccccc3)cc2C(=O)N([C@@H](C)CO)C[C@H]1C`: “inactive”.
The same measure for `O=C(C[C@@H]1CC[C@@H]2[C@H](COC[C@@H](O)CN2Cc2cc(F)ccc2F)O1)N[C@H]1CCN(Cc2ccccc2)C1`: “inactive”.
To `C[C@@H]1CN([C@H](C)CO)C(=O)c2cccc(NC(=O)NC3CCCCC3)c2O[C@H]1CN(C)Cc1ccc(Cl)c(Cl)c1` belongs “inactive”; to `COc1ccc(S(=O)(=O)Nc2ccc3c(c2)C(=O)N([C@@H](C)CO)C[C@@H](C)[C@H](CN(C)C(=O)c2ccccc2)OCCCC[C@H](C)O3)cc1`, “inactive”; to `Cc1cccc(NC(=O)CN2C(=O)CNC2=O)c1`, “inactive”.
As for `C[C@H](CO)N1C[C@H](C)[C@@H](CN(C)S(C)(=O)=O)Oc2ccc(NC(=O)Nc3ccc(C(F)(F)F)cc3)cc2CC1=O`, the cytotoxicity call was “inactive”.
The same measure for `C[C@@H]1CN([C@@H](C)CO)C(=O)c2cccc(NS(=O)(=O)c3ccc(F)cc3)c2O[C@@H]1CN(C)Cc1ccc(-c2ccccc2)cc1`: “active”.

(Values after the antibiotic and cytotoxicity screens of Wong et al. (2023).)
